In PubChem BioAssay:
The source made the active and inactive calls.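 How the source made its calls, unless noted: active means inhibition of the reporter signal at or above 50%; inactive means inhibition below 50%.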

What was measured:
[1] = inhibitors of TNFa-induced NFkB p65 translocation, primary screen, imaging, HUVEC, MLSMR starter and 10KST1 sets (AID 438;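 active means inhibition above 20% together with a positive visual image hit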;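 further: compound added about 3h40 before a 20 min TNFalpha stimulation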;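 on inhibition: signal is the nuclear over cytoplasmic p65 intensity ratio per well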); details: HUVEC TNFa-induced p65 nuclear translocation; cell count: measured here: nuclei count (cytotoxicity indicator), at 2.08 µM; inhibition: at 2 µM, stronger effect = higher value, 0% TNFa-plus-vehicle, 100% no-TNFa wells
[2] = inhibitors of mutant huntingtin aggregation, primary screen, imaging, exon1htt(103Q)mCFP cells, high-content imaging (AID 483;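 active means visual image review flags a hit and inhibition of aggregation exceeds 20%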;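 further: compound exposure lasted 3 days before fixation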;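 on nuclei count: percent of the per-plate median nuclei count of sample wells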); details: exon1htt(103Q)mCFP cell line, aggregate imaging, at 2 µM; inhibition of aggregation: stronger effect = higher value; nuclei count: measured here: cell count, toxicity
[3] = inhibitors of E-selectin induction by TNFa, primary screen, imaging, HUVEC, immunofluorescence, MLSMR starter and 10KST1 sets (AID 487;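 active means visually confirmed hit in the image check and inhibition above 20%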;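 on inhibition: signal is fraction of cell area covered by stained E-selectin grains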;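 on nuclei count: 100% = median nuclei count of all wells on the same plate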); details: HUVEC TNFalpha-induced E-selectin immunofluorescence imaging, at 2 µM; inhibition: stronger effect = higher value; nuclei count: measured here: cell number, toxicity
[4] = biological target: Voltage-gated potassium channel subunit beta-2 (Rattus norvegicus) (UniProt P62483); test: KvBeta enzyme negative modulators, primary screen, biochemical, NADPH fluorescence (AID 622;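 active means fluorescence slope higher than the sample average by over 3 SD, cut at about -0.22 in these data, passing the limit was not always enough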;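 further: slope of raw intensity against log time taken from 70 to 1610 s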); details: recombinant KvBeta, 4-cyanobenzaldehyde reduction, at 10 µM, stronger effect = higher value
Sequence of Voltage-gated potassium channel subunit beta-2 (Rattus norvegicus) (P62483 whole entry, looked up): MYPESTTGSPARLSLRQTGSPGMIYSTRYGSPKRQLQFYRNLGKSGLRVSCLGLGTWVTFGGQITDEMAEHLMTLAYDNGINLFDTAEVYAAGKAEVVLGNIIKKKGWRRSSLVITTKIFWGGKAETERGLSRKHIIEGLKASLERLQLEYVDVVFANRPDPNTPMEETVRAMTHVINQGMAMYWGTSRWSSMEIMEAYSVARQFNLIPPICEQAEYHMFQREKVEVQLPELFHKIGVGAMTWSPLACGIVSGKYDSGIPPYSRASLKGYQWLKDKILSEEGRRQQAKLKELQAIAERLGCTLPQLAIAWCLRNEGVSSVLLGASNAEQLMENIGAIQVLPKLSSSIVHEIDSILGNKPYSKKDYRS

[5] = biological target: Voltage-gated potassium channel subunit beta-2 (Rattus norvegicus) (UniProt P62483); test: KvBeta positive modulators, primary screen, biochemical, NADPH fluorescence (AID 623;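 active means NADPH fluorescence slope more negative than the mean of all samples by about 3 SD, 99.7% confidence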;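 further: fluorescence intensity change per second fitted from 20 to 320 s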); details: Recombinant KvBeta, NADPH fluorescence decrease slope, 10 min; at 10 µM; stronger effect = lower value
[6] = biological target: Alpha-2C adrenergic receptor (Homo sapiens) (UniProt P18825); test: modulators of alpha2C/GIRK thallium flux, primary screen, cell-based, HEK293 alpha2C/GIRK1/2 (AID 624;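 active means fluorescence slope after compound addition differing from the mean of all screened samples at 99.7% confidence, in either direction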;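 further: slope of fluorescence ratio to pre-addition baseline per second over 15 to 24 s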); details: thallium flux BTC fluorescence, at 10 µM, actives lie on both sides
Sequence of Alpha-2C adrenergic receptor (Homo sapiens) (P18825 whole entry, looked up): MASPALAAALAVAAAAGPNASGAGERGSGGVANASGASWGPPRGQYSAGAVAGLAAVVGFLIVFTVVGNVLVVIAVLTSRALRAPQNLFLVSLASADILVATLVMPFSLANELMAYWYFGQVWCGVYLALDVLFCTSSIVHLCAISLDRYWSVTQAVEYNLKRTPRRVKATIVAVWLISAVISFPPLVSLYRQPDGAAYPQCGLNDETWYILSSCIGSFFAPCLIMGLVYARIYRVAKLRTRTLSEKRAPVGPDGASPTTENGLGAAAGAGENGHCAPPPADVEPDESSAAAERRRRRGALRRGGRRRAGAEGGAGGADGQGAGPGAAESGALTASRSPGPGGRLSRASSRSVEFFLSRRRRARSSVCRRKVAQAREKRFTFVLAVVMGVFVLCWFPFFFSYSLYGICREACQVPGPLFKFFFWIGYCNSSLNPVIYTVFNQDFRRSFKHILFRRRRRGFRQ

[7] = inhibitors of Sendai virus-induced IRF3 signaling, primary screen, TLR/RLR signaling modifier project, cell-based, Sendai virus stimulus, luciferase, 10K MLSCN set (AID 602276;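 active means inhibition at or above 50% at 10 µM; inactive means inhibition below 50%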;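 further: firefly luciferase from ISG56 promoter only with Renilla not read in this screen; 0% = Sendai virus plus DMSO and 100% = medium plus DMSO without virus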); details: HEK293 RL24 IRF3 luciferase reporter, at 10 µM, stronger effect = higher value
[8] = inhibitors of poly I:C-induced TLR3 signaling, primary screen, cell-based, poly I:C stimulus, luciferase, 10K MLSCN set (AID 602277); details: HEK293-TLR3 RL24 IRF3 luciferase reporter, at 10 µM, stronger effect = higher value

SMILES | cell count [1] | inhibition [1] | inhibition of aggregation [2] | nuclei count [2] | inhibition [3] | nuclei count [3] | fluorescence slope [4] | NADPH fluorescence slope [5] | slope [6] | inhibition [7] | inhibition [8]
CC(C)C(=O)Nc1ccc(-c2nc3cccnc3o2)cc1 | 413 | 6.7% (inactive) | 12.8% (inactive) | 109% | 23.3% (inactive) | 107% | -0.262 (inactive) | 4.8e-06 (inactive) | 0.0065 (inactive) | -33.7% (inactive) | -147% (inactive)
CCn1cc(C2=NOC(C(=O)Nc3c(C)nn(Cc4ccc(F)cc4)c3C)C2)c(C)n1 (stereo not drawn) | 766 | -12.2% (inactive) | -18.1% (inactive) | 105% | -34.2% (inactive) | 94.7% | -0.581 (inactive) | -2.9e-05 (inactive) | 0.00617 (inactive) | 12.3% (inactive) | 11.4% (inactive)
O=C(CS(=O)(=O)c1cn(Cc2ccc(Cl)cc2)c2ccccc12)N1CCOCC1 | 531 | 4.3% (inactive) | 37.8% (inactive) | 91.1% | -8.5% (inactive) | 110% | -0.504 (inactive) | 7.7e-07 (inactive) | 0.00671 (inactive) | 5.23% (inactive) | 17.5% (inactive)
CC(=O)Nc1ccccc1-c1nc2ccc(C(=O)N3CCN(c4ccccc4)CC3)cc2[nH]c1=O | 617 | 14.7% (inactive) | -6.6% (inactive) | 96.8% | -3.1% (inactive) | 110% | -0.489 (inactive) | -4.7e-05 (inactive) | 0.00656 (inactive) | 5.92% (inactive) | -0.673% (inactive)
CCOC(=O)c1oc2c(CN3CCN(C)CC3)c(O)ccc2c(=O)c1-c1ccccc1OC | 463 | 2.1% (inactive) | -44.9% (inactive) | 86.2% | -59% (inactive) | 103% | -0.61 (inactive) | 8.1e-06 (inactive) | 0.00673 (inactive) | 9.7% (inactive) | 20.2% (inactive)
CCOC(=O)C1CCN(c2c(NC3CCCCCCC3)c(=O)c2=O)CC1 | 897 | 2.8% (inactive) | -6.4% (inactive) | 103% | -53.1% (inactive) | 118% | -0.575 (inactive) | -4.2e-05 (inactive) | 0.00631 (inactive) | 9.6% (inactive) | 32.7% (inactive)
CN1CCN(c2ncnc3c2cnn3-c2ccc(Cl)cc2)CC1 | 688 | -8.5% (inactive) | -0.6% (inactive) | 116% | -27.8% (inactive) | 122% | -0.591 (inactive) | 1.6e-05 (inactive) | 0.00771 (inactive) | 15.5% (inactive) | 6.85% (inactive)
COCC(C)NC(=O)CCS(=O)(=O)c1nc(-c2ccc(OC)cc2)cc(C(F)(F)F)n1 (stereo not drawn) | 638 | 7.9% (inactive) | 2.6% (inactive) | 96.3% | -37.9% (inactive) | 192% | -0.323 (inactive) | -2.1e-05 (inactive) | 0.00386 (inactive) | 17.7% (inactive) | 1.39% (inactive)
Cc1cccc(-n2c(SCc3cc(=O)n4ccsc4n3)nc3ccccc32)c1 | 439 | 5.1% (inactive) | -3.6% (inactive) | 97.1% | -73.8% (inactive) | 112% | -0.525 (inactive) | 1.8e-05 (inactive) | 0.00495 (inactive) | -11% (inactive) | -9.49% (inactive)
COc1ccccc1C(=O)Nc1ccc(N2CCN(Cc3ccccc3)CC2)cc1 | 690 | 12% (inactive) | 23.2% (inactive) | 95.9% | 19.4% (inactive) | 97% | -0.611 (inactive) | -1.3e-06 (inactive) | 0.00369 (inactive) | 9.6% (inactive) | -11% (inactive)
COc1ccc(-c2nnc(SC(C)C(=O)Nc3nccs3)n2-c2ccccc2)cc1OC (stereo not drawn) | 548 | -8% (inactive) | 2.8% (inactive) | 82.2% | -36.4% (inactive) | 93.8% | -0.496 (inactive) | 2.4e-05 (inactive) | 0.0047 (inactive) | -14.8% (inactive) | -2.92% (inactive)
O=C(Nc1c(C(=O)NCc2ccco2)cnn1-c1ccccc1)c1ccc(F)cc1 | 400 | 6.3% (inactive) | 12.1% (inactive) | 81.6% | -23.9% (inactive) | 89.1% | -0.294 (inactive) | -2.8e-06 (inactive) | 0.00584 (inactive) | -1.86% (inactive) | 15.1% (inactive)
Cc1ccccc1Cn1ccc(NC(=O)c2cnn3c(C(F)(F)F)cc(-c4ccco4)nc23)n1 | 568 | -3.8% (inactive) | 10.6% (inactive) | 96.8% | -7.4% (inactive) | 99.2% | -0.613 (inactive) | -5.8e-05 (inactive) | 0.00253 (inactive) | 19.2% (inactive) | 32% (inactive)
